The whole screen tested about 220,000 compounds, of which about 16,000 (7.3%) were called active. Not shown: some 25% with an inconclusive outcome. Calls follow the shape of the dose curve; as a rule, active = well fitted inhibition curve with a large enough effect (not every such curve was filed as active); inconclusive = small, poorly fitted or top-dose-only effect, or another doubt; inactive = no such curve, though single readings can be large or run the other way. Many of the other results were omitted from the sample, so actives are more common in it than they were.
Target: Aldehyde dehydrogenase 1A1 (Homo sapiens) (UniProt P00352)
Sequence (P00352 whole entry, looked up): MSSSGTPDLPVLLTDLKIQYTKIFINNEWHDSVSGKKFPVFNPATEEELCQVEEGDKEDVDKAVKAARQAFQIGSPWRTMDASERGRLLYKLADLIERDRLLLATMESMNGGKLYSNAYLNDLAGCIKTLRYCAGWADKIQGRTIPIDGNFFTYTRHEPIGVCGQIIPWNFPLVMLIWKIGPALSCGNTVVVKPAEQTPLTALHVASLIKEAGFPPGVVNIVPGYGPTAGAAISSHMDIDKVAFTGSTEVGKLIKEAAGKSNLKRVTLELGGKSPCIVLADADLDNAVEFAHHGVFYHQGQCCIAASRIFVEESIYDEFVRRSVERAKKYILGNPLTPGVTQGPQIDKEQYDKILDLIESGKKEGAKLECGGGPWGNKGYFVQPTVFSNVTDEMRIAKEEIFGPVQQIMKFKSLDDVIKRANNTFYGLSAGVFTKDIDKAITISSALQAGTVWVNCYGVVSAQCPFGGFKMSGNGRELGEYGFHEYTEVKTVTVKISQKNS
Experiment: qHTS Assay for Inhibitors of Aldehyde Dehydrogenase 1 (ALDH1A1);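 as to activity, negative = inhibition: plate controls were no enzyme wells and a reference inhibitor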
Settings: Purified ALDH1A1, NADH fluorescence, propionaldehyde substrate; series mostly up to 75.3 µM
Potency is read from the fitted curve at half-maximal effect.

Potency, active:
CSc1nc(N)c(C#N)c(-c2ccccc2Cl)c1C#N 14.1 µM, Cc1ccc(C)c(NC(CC(=O)c2ccccc2)C(=O)OCC(=O)c2cccs2)c1 (stereo not drawn) 7.08 µM, COCCCNC(=O)c1ccc(CNS(=O)(=O)c2ccc(NC(C)=O)cc2)cc1 4.47 µM, CN(C)/C=C1/Nc2ccccc2C1=O 25.1 µM, CCCCNC(=O)CSc1nc2ccc(NC(=O)CSc3nnc(N)s3)cc2s1 20 µM, CC(C)c1ccc(N2CCN(C(=O)c3ccccc3NC(=O)/C=C(\C(=O)O)c3ccccc3)CC2)cc1 22.4 µM, CCOC(=O)CCC(=O)OCC(=O)NC(C)C1CC2CCC1C2 (stereo not drawn) 15.8 µM, CCOc1cccc(/C=N/N2C(=O)CSC2=S)c1O 7.08 µM, CCc1ccc(Nc2nnc(SCC(=O)c3ccc4c(c3)NC(=O)CO4)s2)cc1 3.55 µM, O=C(NCc1cccnc1)c1cn(-c2ccccc2)nc1-c1cccs1 3.98 µM, Cc1ccc(S(=O)(=O)N/N=C\c2cc3c(cc2[N+](=O)[O-])OCO3)cc1 1.26 µM, CCN(CC(=O)Nc1ccc2c(c1)OCCO2)Cc1cc(=O)oc2cc(C)c(C)cc12 10 µM, COc1ccc(C(=O)Nc2cc(C)ccc2NC(=O)COc2ccccc2)cc1 3.98 µM, C/C(Cl)=C\Cn1c(Nc2cccc(C)c2)nc2c1c(=O)n(C)c(=O)n2C 20 µM

Potency, inactive:
O=C(CSc1n[nH]c(-c2cccnc2)n1)Nc1ccnc2ccccc12, C/C=C1\C2C=C(C)CC1(N)c1ccc(=O)[nH]c1C2 (stereo not drawn), CN(Cc1cc2cc(F)ccc2[nH]1)Cc1nc(-c2cnccn2)no1, Cc1ccc(NC(=O)O[C@@H]2C(=O)c3cc(Br)ccc3O[C@H]2c2ccc3c(c2)OCO3)cc1Br, O=C(NCc1ccco1)c1nn2cccnc2c1Cl, CC(=O)NCCc1nc2cc(NC(=O)c3ccccc3)ccc2n1C, Cc1c(CN2CCCC(C(=O)c3cccc(Cl)c3)C2)c(=O)n(-c2ccccc2)n1C (stereo not drawn), O=C(COC(=O)c1ccc(Cl)nc1)NCc1ccc2c(c1)OCO2, CCc1ccc(NC(=O)Cn2nc(C)c([N+](=O)[O-])c2C)cc1, CC(C)(c1ccccc1)c1ccc(OCCN)cc1, COc1cc(N2C(=O)c3ccccc3C2=O)c(Cl)cc1C(=O)OCC(=O)N1CCOCC1, CCSc1nc(C)nc2c1oc1ccccc12, CN(c1ccccc1)S(=O)(=O)c1ccc(Cl)c(C(=O)OCC(N)=O)c1, O=C(Nc1ccccc1N1CCCCC1)c1cccc(F)c1, Cc1ccccc1Nc1nc(N)nc(CSc2ccccc2)n1, CCCCCCCC/C=C\CCCCCCCC(=O)OC[C@H](CO)OC(C)=O, CCN(CC)C(=O)CSc1nc2ccccc2o1, COCc1ccc(C(=O)N2CCc3c([nH]c4ccccc34)C2c2ccccn2)s1 (stereo not drawn), CCc1c(C)sc(NC(=O)/C=C/c2ccc3c(c2)OCO3)c1C(=O)OC, CCOc1cc(C(=O)OCC(=O)Nc2cccc(C)c2)ccc1OCC(=O)N1CCOCC1, CCN(CC)CCNC(=O)c1sc2ncn(CC(=O)Nc3ccc(C)c(Cl)c3)c(=O)c2c1C, COC(=O)c1ccc(NC(=S)NN2CCOCC2)cc1, CCOc1ccc(Cn2nnc(C(=O)NCc3ccccc3)c2N)cc1, Nc1[nH][nH]c(=O)c1N=Nc1ccc2c(c1)OCO2, O=C(NCc1ccccn1)c1cc(Br)ccc1Cl, CCOC(=O)CSc1nnc(CNC(=O)c2cccs2)n1-c1ccccc1, CS(=O)(=O)c1ccc2nc(NC(=O)CN3CCCCCC3)sc2c1, O=C(NCc1ccco1)C1CCCN(S(=O)(=O)c2ccccc2)C1 (stereo not drawn), O=[N+]([O-])c1ccc(Sc2n[nH]c(-c3ccco3)n2)nc1, CCN(CC)S(=O)(=O)c1ccc(OC(C)C)c(N)c1, O=c1[nH]c(CN2CCOCC2)nc2cc(Cl)ccc12, O=C(CCc1n[nH]c(=O)[nH]c1=O)N/N=C/c1ccc(Br)o1, COc1ccc(N2C(=O)CC(SC(C)C)C2=O)cc1 (stereo not drawn), Cc1cccc(C)c1Nc1nnc(SCC(=O)Nc2sccc2C#N)s1, CCOC(=O)NNC(=O)c1ccc(Cl)cc1, CCCCCCCC1(C)NC(=O)N(CC(=O)Nc2cc(C)on2)C1=O (stereo not drawn), CCN(CC)C(=O)CS(=O)CC(=O)Nc1cc(OCCOC)c(Cl)cc1Cl (stereo not drawn), O=C(CN1CCCCCC1)NCCN1C(=O)S/C(=C\c2ccccc2Cl)C1=O, COc1ccccc1CNC(=O)CNC(=O)c1cn(-c2ccccc2OC)c(=O)c2ccccc12, CC1Cc2ccccc2N1S(=O)(=O)c1c(N)n(C)c(=O)n(C)c1=O (stereo not drawn), O=C(Nc1cccnc1)c1cc2cc(Br)ccc2oc1=O, O=C(/C=C/c1ccc(Cl)cc1)Nc1ccc(S(=O)(=O)Nc2ncccn2)cc1, Cc1ccc(C)c(OCC(=O)N2CCN(C(=O)c3ccco3)CC2)c1, CC(Oc1ccc(Cl)cc1Cl)C(=O)/C=C/N(C)C (stereo not drawn), CN(C)S(=O)(=O)Oc1ccccc1C(=O)Nc1ccccc1Cl, Cc1cccc(NC(=O)CN2C(=O)c3ccccc3C2=O)c1C, O=C(NN1C(=O)C2C3C=CC(C3)C2C1=O)c1ccco1 (stereo not drawn), CC(=O)C1C(c2ccc(Cl)cc2)c2c(n[nH]c2C)CC1(C)O (stereo not drawn), CC(C)C[C@H](NC(=O)[C@H](O)[C@H](N)Cc1ccccc1)C(=O)O, S=C(Nc1ccc(Br)cc1Cl)N1CCC2(CC1)OCCO2, Cc1ccc(-c2nnn(CC(=O)N(Cc3ccco3)C(C(=O)NC(C)(C)C)c3ccncc3)n2)o1 (stereo not drawn), CC(C)N1CCC(N2CCN(Cc3cccnc3)CC2CCO)CC1 (stereo not drawn), CCN(CC)C(=O)N(CC)Cc1ccccc1

activity, negative = inhibition, inactive:
O=C1c2ccccc2C(=O)N1CCCSc1ccccc1 -6.74% [at 13.5 µM]

From PubChem BioAssay AID1030 (National Center for Advancing Translational Sciences (NCATS), 2008)
